# Assay results published in the supplement of paper PMC9950053.
# Counter-ions that a name gives are not always drawn.
# System: Danio rerio larvae (5 dpf)
# Assay: combined upward orientation toward moving lines (periods 7-14) minus DMSO control (percentage points); higher = more orientation with moving lines than DMSO larvae
# Conditions: 10 µM; exposure time: 3 h pre-incubation + 3 h imaging
# Method: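 Wild-type 5 dpf zebrafish larvae (n=48 per drug, 96-well plates, 28.5 °C) were exposed to Tocris FDA-approved library compounds at 10 µM (0.1% DMSO) for 3 h before and 3 h during imaging. Images were taken every 6 s during visual (moving coloured lines) and acoustic stimuli, and larvae were tracked with the DeepLabCut-based Z-LaP Tracker. Each behavioural measure is the treated-group mean minus the DMSO vehicle control mean (n=844), in percentage points. This mapping covers compounds with 4-character plate codes.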
row,Compound,combined upward orientation toward moving lines
1,CC[C@@H](C(N)=O)N1CCCC1=O [Levetiracetam],-2.84
2,CC(O)(CS(=O)(=O)c1ccc(F)cc1)C(=O)Nc1ccc(C#N)c(C(F)(F)F)c1 (stereo unspecified) [Bicalutamide],-2.4
3,CCN(C)C(=O)Oc1cccc([C@H](C)N(C)C)c1 [Rivastigmine tartrate],-5.99
4,COc1cc2c(cc1OC)C1CC(=O)C(CC(C)C)CN1CC2 (stereo unspecified) [Tetrabenazine],-21.4
5,O=c1[nH]c2ccccc2n1C1CCN(CCCC(c2ccc(F)cc2)c2ccc(F)cc2)CC1 [Pimozide],-5.82
6,CN1C[C@H](C(=O)N[C@]2(C)O[C@@]3(O)[C@@H]4CCCN4C(=O)[C@H](Cc4ccccc4)N3C2=O)C[C@@H]2c3cccc4[nH]cc(c34)C[C@H]21 [Dihydroergotamine mesylate],-20.6
7,C=C1C[C@@H]2[C@H](CC[C@]3(C)C(=O)CC[C@@H]23)[C@@]2(C)C=CC(=O)C=C12 [Exemestane],1.27
8,N[C@@H]1C[C@H]1c1ccccc1 [Tranylcypromine hydrochloride],1.03
9,C=CCN1C[C@H](C(=O)N(CCCN(C)C)C(=O)NCC)C[C@@H]2c3cccc4[nH]cc(c34)C[C@H]21 [Cabergoline],-13.9
10,CC(C)C[C@H]1C(=O)N2CCC[C@H]2[C@]2(O)O[C@](NC(=O)[C@@H]3C=C4c5cccc6[nH]c(Br)c(c56)C[C@H]4N(C)C3)(C(C)C)C(=O)N12 [Bromocriptine mesylate],-39
11,Cc1cccc([C@H](C)c2c[nH]cn2)c1C [Dexmedetomidine hydrochloride],-0.0673
